Rows were chosen to be rich in hits. Some 2.4% of all compounds tested hit in one or more screens of this group.
Pol iota inh = blocks human DNA polymerase iota activity; Potency, µM (series often up to 115 µM), without a hit: at the top dose activity, negative = inhibition, hits mostly inhibitors; Q9UNA4; actives 1% (n = 390,000); AID 588590; Pol iota fluorescent replication assay, 10 min
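Fluorescent replication assay read twice, at 0 min and 10 min after adding 50 nM (final) substrate. Enzyme (10 nM) and compounds were first incubated 15 min at room temperature; enzyme-free buffer wells were negative controls.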
GLS inh = inhibitors of human glutaminase (GLS) | O94925 | GLS enzymatic activity, qHTS titration | Potency, µM (top dose mostly 45.5 µM), without a hit: top-dose activity change, negative = inhibition, actives largely listed as inhibitors | actives 0.21% (n = 410,000); also: % is scaled to controls: 0 for no effect and ±100 for the full control effect
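Compounds were pin-transferred onto hKGA, after which L-glutamine (1 mM solution) and a detection mix of glutamate oxidase, HRP and Amplex Red were added. Initial and 30 min RT fluorescence reads were collected.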
Pol kappa inh-1 = inhibitors of human DNA polymerase kappa; purified Pol kappa, fluorescent DNA synthesis assay, 10 min; Potency, µM (doses to about 107 µM), for the others: at the highest dose activity, negative = inhibition, actives largely listed as inhibitors; actives 0.53% (n = 400,000); AID 588579; also: % is scaled to controls: 0 for no effect and ±100 for the full control effect
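Inhibition of 10 nM Pol kappa is measured by a fluorescent read-out at 0 and 10 min following addition of 50 nM substrate (final), with a 15-min room-temperature compound preincubation.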
Pol eta inh-1 = blocks human DNA polymerase eta activity; recombinant Pol eta, fluorescent DNA replication assay; Potency, µM (top dose mostly 114 µM), inactives show at the top dose activity change, negative = inhibition, usual class: inhibitors; actives 1.2% (n = 390,000); AID 588591; also: % is scaled to controls: 0 for no effect and ±100 for the full control effect
Target sequence (Q9Y253 whole entry, looked up): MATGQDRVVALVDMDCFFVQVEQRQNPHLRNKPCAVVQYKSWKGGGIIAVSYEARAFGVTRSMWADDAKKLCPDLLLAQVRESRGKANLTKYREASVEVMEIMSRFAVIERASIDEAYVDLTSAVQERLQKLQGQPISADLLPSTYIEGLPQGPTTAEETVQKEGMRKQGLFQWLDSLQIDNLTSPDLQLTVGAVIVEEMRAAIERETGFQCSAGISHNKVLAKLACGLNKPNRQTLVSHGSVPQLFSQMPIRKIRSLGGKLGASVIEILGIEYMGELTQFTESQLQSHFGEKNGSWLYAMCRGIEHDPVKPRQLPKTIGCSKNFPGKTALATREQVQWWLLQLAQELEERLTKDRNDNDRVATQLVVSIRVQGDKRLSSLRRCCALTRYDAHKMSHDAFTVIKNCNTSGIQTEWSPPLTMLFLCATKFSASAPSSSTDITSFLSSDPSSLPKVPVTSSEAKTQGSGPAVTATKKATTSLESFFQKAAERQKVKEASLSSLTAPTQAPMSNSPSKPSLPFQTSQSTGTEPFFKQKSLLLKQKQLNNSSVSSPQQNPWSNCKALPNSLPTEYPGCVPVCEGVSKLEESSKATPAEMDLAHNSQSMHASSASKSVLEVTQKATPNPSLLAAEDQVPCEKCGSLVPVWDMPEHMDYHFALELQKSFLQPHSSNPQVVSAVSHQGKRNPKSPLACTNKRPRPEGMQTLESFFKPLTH
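Pol eta at 10 nM preincubated with compounds 15 min at room temperature; reaction started with fluorescent substrate (50 nM final) and read kinetically at 0 and 10 min.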
POLB inh = blocks human DNA polymerase beta activity | P06746 | Pol beta primer extension/strand displacement, fluorescence kinetic | Potency, µM (top dose mostly 114 µM), inactives show at the highest dose activity change, negative = inhibition, actives largely listed as inhibitors | actives 1.3% (n = 340,000) | AID 485314; also: % is scaled to controls: 0 for no effect and ±100 for the full control effect
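Human Pol beta at 10 nM; strand-displacement substrate 50 nM final. Compound exposure 15 min at room temperature before start, reaction 10 min at room temperature.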
KAT2A inh = inhibitors of human GCN5L2 histone acetyltransferase. Q92830. GCN5L2 HAT assay, ThioGlo1 CoA-SH fluorescence. Potency, µM (doses to about 58.9 µM), without a hit: at the top dose activity change, negative = inhibition, hits mostly inhibitors. actives 0.21% (n = 390,000); also: % is scaled to controls: 0 for no effect and ±100 for the full control effect
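Preincubate 20nM GCN5L2 with compound 15 min, RT → add 50uM ThioGlo1 + 75uM H3(1-25) + 70uM acetyl-CoA → read fluorescence 0 and 20 min. Primary qHTS; fluorescent artifacts likely.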
Pol kappa inh-2 = confirmation of human DNA polymerase kappa inhibitors | shares compounds with Pol eta inh-1 | Potency, µM, hits mostly inhibitors | actives 76% (n = 920) | purified Pol-kappa, fluorescent strand-displacement substrate
Pol eta inh-2 = confirmation of human DNA polymerase eta inhibitors | shares compounds with Pol eta inh-1 | Pol eta primer extension, TAMRA/BHQ fluorescence, 10 min | AID 720502 | Potency, µM, hits mostly inhibitors | actives 64% (n = 2,600)
* marks the source's active call; other numbers are inactive results; i = inactive; ? = inconclusive; . = not tested or not shown; ! = repeats disagree; [ ] = another dose, or the depositor's remark. Calls follow the shape of the dose curve; as a rule, active = well fitted inhibition curve with a large enough effect; inconclusive = small, poorly fitted or top-dose-only effect, or another doubt; inactive = no such curve, though single readings can be large or run the other way. Potency is read from the fitted curve at half-maximal effect.

SMILES | Pol iota inh | GLS inh | Pol kappa inh-1 | Pol eta inh-1 | POLB inh | KAT2A inh | Pol eta inh-2 | others
O=C(CN1C(=O)N/C(=C\c2cccn2-c2cccc(C(=O)O)c2)C1=O)Nc1cccc(Cl)c1 | . | . | . | . | . | . | . | Pol kappa inh-2=?
CC(C)=C1CCC(C)CC1=NNC(N)=S (stereo not given) | 47% | -22% | -4% | -10% | . | . | .
O=C(Nc1ccc(Cl)cc1)Nc1ccc(Cl)c(C(F)(F)F)c1 | . | 3% | . | . | . | . | .
Cc1c(CCC(=O)O)c(=O)oc2c(C)c3occ(-c4ccc(Cl)cc4)c3cc12 | 13µM* | -9% | 89µM* | 22µM* | 22µM* | ? | ?
COc1cccc(-c2nnc3sc(-c4ccco4)nn23)c1 | 1% | -13% | -12% | 0% | 8% | -3% | .
Cn1c(SCCOc2ccccc2)nnc1-c1ccc(NC(=O)CCc2ccccc2)cc1 | 30% | . | 4% | . | . | . | .
COc1ccc(C(=O)Nc2cccc(-c3nc4cccnc4s3)c2C)c(OC)c1 | 79µM* | -7% | ? | -4% | 2% | -20% | . | Pol kappa inh-2=47*
O=C1c2cccc3c([N+](=O)[O-])ccc(c23)C(=O)N1Cc1cccnc1 | ? | -6% | -10% | ? | 16µM* | -2% | ?
CCOC(=O)c1c(NC(=O)COC(=O)c2cnccn2)sc(C(=O)NC)c1C | 35% | -13% | 3% | -10% | . | 0% | .
CS(=O)(=O)c1ccc(C(=O)OC2CCOC2=O)cc1[N+](=O)[O-] (stereo not given) | ? | -14% | -28% | 20µM* | ? | 1% | 38*
CC1CCN(S(=O)(=O)c2ccc(NC(=O)Cc3cccs3)cc2)CC1 | ? | 4% | ? | ? | 14µM* | -14% | ?
COc1ccccc1NC(=O)c1cc2cc3ccc(OC)c(Cl)c3nc2s1 | -27% | 6% | -9%[60.1 µM] | ? | 2.8µM* | -24% | ? | Pol kappa inh-2=21*
Cc1cc(C(=O)C(=O)Nc2nnc(C(C)C)s2)c(C)n1-c1ccccc1 | 11% | 8% | -4% | 40µM* | 12% | -3% | ? | Pol kappa inh-2=21*
Cc1ccc(CN2CCSc3ccc(C(=O)N4CCN(c5cc(C)ccc5C)CC4)cc32)cc1 | -5% | -8% | -12% | -20% | 13% | 4% | .
COc1ccccc1N1C(=N)S/C(=C\c2ccc(-c3ccccc3C(=O)O)o2)C1=O | 20µM* | 2% | 50µM* | 14µM* | 79µM* | -12% | 30* | Pol kappa inh-2=19*
c1ccc(CSc2nnnn2-c2ccccc2)cc1 | 39% | -4% | -5% | -14% | 1% | -5% | .
COc1ccc(OCCCC(=O)OCC(=O)Nc2ncc(Cl)cc2Cl)cc1 | ? | -4% | -31% | 40µM* | . | -7% | 85* | Pol kappa inh-2=?
CCCN1C(=O)/C(=C/c2c(NCCCOC(C)C)nc3c(C)cccn3c2=O)SC1=S | -7% | -4% | -8% | -20% | -12% | -3% | .
CC1=C(C#N)C(=O)NC(=O)/C1=C\c1ccc(-c2ccc(C)cc2[N+](=O)[O-])o1 | ? | ? | -13% | 50µM* | 32µM* | ? | ?
CCc1ccc(-n2nnc(-c3nsc(NC(=O)c4ccccc4Cl)n3)c2C)cc1 | -1% | 7% | -17% | -10% | ? | -7% | .
CCN(c1cccc(C)c1)S(=O)(=O)c1nnc(NC(=O)c2ccccc2Cl)s1 | i | 5% | -13% | -5% | 1% | 1% | .
CCSc1ccc(C(=O)NCC(=O)O)cc1 | 38% | 5% | 1% | 9% | 5% | -3% | .
CCOc1ccc(CCNC(=O)C2CC(C)=CCC2C(=O)O)cc1OCC (stereo not given) | ? | ? | -26% | 28µM* | 25µM* | 4% | 54*
O=C(Nc1ccc(S(=O)(=O)Nc2nccs2)cc1)c1ccc(=O)[nH]c1 | ? | 17% | ? | 20µM* | 50µM* | -5% | 43* | Pol kappa inh-2=67*
Cc1ccc(C(=O)Oc2ccc(Br)cc2C(=S)N2CCOCC2)cc1 | 10% | 2% | -11% | -5% | 46% | -7% | .
SMILES | Pol iota inh | GLS inh | Pol kappa inh-1 | Pol eta inh-1 | POLB inh | KAT2A inh | Pol eta inh-2 | others
Cc1ccc(C(=O)O)cc1-n1c(C)cc(C=O)c1C | 28µM* | -1% | ? | 20µM* | 18µM* | -3% | 60*
Cc1ccc(Cn2c(/C=C/c3ccco3)nc3ccccc32)cc1 | -16% | 4% | -13% | -17% | ? | -8% | .
CCC(C)NC(=O)Cn1c(=O)n(Cc2ccc(C(=O)NCc3ccccc3OC)cc2)c(=O)c2ccccc21 (stereo not given) | -12% | -7% | -2% | -5% | ? | -7% | .
NS(=O)(=O)c1ccc(NC(=O)CSc2nnc(NC3CC3)s2)cc1 | 40µM* | ? | ? | 20µM* | . | -8% | 67*
COc1ccc(C2=Nn3c(nnc3-c3ccccc3OC)SC2)cc1OC1CCOC1 (stereo not given) | 24% | 6% | 45µM* | -6% | . | -10% | . | Pol kappa inh-2=4.2*
O=C(O)c1ccc(COc2c(F)c(F)c(F)c(F)c2F)o1 | 22µM* | -17% | ? | 22µM* | 40µM* | -9% | 76*
CN(C)c1ccc(N=Nc2ccnc3ccccc23)cc1 | 16% | . | 1% | . | . | . | .
CCOc1cccc(=O)c2c(C)n(-c3ccc(C(=O)O)cc3)c(C)c12 | ? | 17% | ? | 28µM* | 22µM* | -11% | 27*
Cc1nn2c(=O)cc(COc3ccc(/C=C(\C#N)C(=O)Nc4ccccc4)cc3Cl)nc2s1 | ? | 0% | -13% | -22% | ? | -12% | .
O=C(O)CCc1ccc(S(=O)(=O)Nc2ccc(OCc3ccccc3)cc2)cc1 | ? | ? | ? | 22µM* | ? | -13% | 67*
CSC1=NSC2=NC(=O)/C(=C/c3coc4ccccc4c3=O)C(=N)N12 | -13% | 18% | ? | 14µM* | 40µM* | -15% | . | Pol kappa inh-2=67*
Nc1ccc2cccnc2c1 | -5% | . | -4% | . | . | . | .
O=C(C1COc2ccccc2O1)N1CCCC1 (stereo not given) | -1% | -2% | 9% | -11% | -22% | -7% | .
O=C(O)c1cccc(N2C(=O)C=CC2=O)c1 | . | 14% | . | 20µM* | . | . | 54*
CCOc1ccc(-c2c(C(=O)N/N=C(\C)c3cccnc3)nnn2-c2nonc2N)cc1 | ? | 5% | -9% | -5% | 23% | -9% | .

From PubChem
